Source: PubChem BioAssay
The list is not random: actives were taken first. Their share in the collection is about 19%.
KB-V1 cytotox – qHTS assay for MDR1-selective chemotherapeutics: Primary screen using the drug-selected MDR subline cells KB-V1; Potency, µM (series often up to 46.1 µM), actives largely listed as cytotoxic; 400,000 tested, 3.4% active; KB-V1 MDR cells viability, CellTiter-Glo, 72 h; AID 1347076, 2019; also: nearly all actives have a fitted effect of over 60% in size
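Following 72 h at 37 degrees C with compound, KB-V1 cell viability was read by CellTiter-Glo luminescence, medium being phenol-red-free DMEM plus 10% FBS; concentration-response parameters came from normalized, curve-fitted qHTS data.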
HT1080-NT tox – qHTS for induction of synthetic lethality in tumor cells producing 2HG: qHTS for the HT-1080-NT fibrosarcoma cell line | 360,000 tested, 1.6% active | Potency, µM (top dose mostly 46.1 µM), usual class: cytotoxic | HT-1080-NT fibrosarcoma viability, CellTiter-Glo ATP luminescence, 48 h;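 also: NT is the 2HG producing partner of a matched IDH1 knockdown line; nearly all actives have a fitted effect of over 55% in size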
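Compounds were tested in concentration-response format on HT-1080-NT cells for 48 hours at 37 degrees C. Cell viability came from CellTiter-Glo luminescence; curves were classified by r2, response magnitude and activity.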
TDP1 cell noCPT – qHTS for Inhibitors of human tyrosyl-DNA phosphodiesterase 1 (TDP1): qHTS in cells in absence of CPT | DT40 Tdp1-/- hTDP1 cells, no CPT, ATP luminescence, 48 h | Potency, µM (doses to about 46.2 µM), hits mostly inhibitors | 420,000 tested, 15% active; also: nearly all actives have a fitted effect of over 55% in size
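DT40 Tdp1-/-;hTDP1 cells, no CPT (DMSO vehicle only), 400 cells/well; compounds pin-transferred; ≥48 hr, 37 °C; CellTiter-Glo 30 min RT dark, luminescence read.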
KB-3-1 cytotox – qHTS assay for MDR1-selective chemotherapeutics: Primary screen using the parental adenocarcinoma cell KB-3-1 | KB-3-1 viability, CellTiter-Glo ATP luminescence, 72 h | 400,000 tested, 1.4% active | AID 1347075, 2019 | Potency, µM (doses to about 46.1 µM), usual class: cytotoxic; also: nearly all actives have a fitted effect of over 60% in size
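Screening of KB-3-1 cells (DMEM, 10% FBS, phenol-red free) ran from lowest to highest compound concentration; after 72 h at 37 °C viability was read luminescently and curves fitted.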
TDP1 cell CPT – qHTS for Inhibitors of human tyrosyl-DNA phosphodiesterase 1 (TDP1): qHTS in cells in presence of CPT; chicken DT40 Tdp1-/-;hTDP1 cells + 20 nM CPT, ATP luminescence, 48 h; Potency, µM (top dose mostly 46.2 µM), hits mostly inhibitors; 420,000 tested, 12% active; also: nearly all actives have a fitted effect of over 55% in size
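Chicken DT40 Tdp1-/- cells complemented with human TDP1, 400 cells/well, exposed to compounds plus 20 nM camptothecin for at least 48 h at 37 C; viability read as ATP content by CellTiter-Glo luminescence.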
HT1080 IDH1KD tx – qHTS for induction of synthetic lethality in tumor cells producing 2HG: qHTS for the HT-1080-IDH1KD cell line; HT-1080 IDH1 knockdown viability, ATP luminescence, 48 h; Potency, µM (highest dose often 46.1 µM), most hits filed as cytotoxic; 360,000 tested, 2% active
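After a 2 h attachment period, IDH1KD HT-1080 cells took pin-transferred compound for 48 h at 37 °C; ATP-based luminescence after 10 min room-temperature reagent incubation reported viability.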
Large screens that a line does not name were inactive. Calls follow the shape of the dose curve; as a rule, active = well fitted curve in the direction sought with a large enough effect; inconclusive = small, poorly fitted or top-dose-only effect, or another doubt; inactive = no such curve, though single readings can be large; an effect the other way counts as inactive or inconclusive.

Cn1cc(CN2CCC(C(=O)NC(c3ccc(F)cc3)c3ccc4ccccc4n3)CC2)c2ccccc21 (centres undefined)	KB-V1 cytotox inconclusive, HT1080-NT tox 23µM, TDP1 cell noCPT 7.3µM, KB-3-1 cytotox inconclusive, TDP1 cell CPT 12µM, HT1080 IDH1KD tx 16µM
Cn1c(=O)c2c(SCC(=O)NCc3ccco3)nc(-c3ccccc3F)nc2n(C)c1=O	none (no result: HT1080-NT tox, HT1080 IDH1KD tx)
CCOc1cccc(CNCCCSc2ncccn2)c1	TDP1 cell noCPT 15µM, TDP1 cell CPT 4.6µM
O=C(c1cccc(F)c1)N1CCC2(CC1)CCN(C(c1ccccc1)c1ccccc1)CC2	TDP1 cell noCPT 23µM, TDP1 cell CPT 15µM (no result: KB-V1 cytotox, HT1080-NT tox, KB-3-1 cytotox, HT1080 IDH1KD tx)
CCOC(=O)c1[nH]c2ccccc2c1NC(=O)c1ccc(C)c(C)c1	TDP1 cell noCPT inconclusive (no result: HT1080-NT tox, HT1080 IDH1KD tx)
c1ccc(CCNc2cc(-c3ccc4ccccc4c3)nc3ccnn23)nc1	TDP1 cell noCPT inconclusive, TDP1 cell CPT inconclusive
Cc1ccc(S(=O)(=O)N2C[C@H]3C(=O)C[C@@H](c4cccc(Cl)c4)N(S(=O)(=O)c4ccc(C)cc4)[C@H]3C[C@H]2c2ccccc2)cc1	none
COC(=O)C1=C(C)N(c2ccc(C)c(C)c2)/C(=C/c2cccs2)C1=O	TDP1 cell noCPT 15.8µM, KB-3-1 cytotox inconclusive, TDP1 cell CPT 15.8µM
CC(C)Cn1cc(NC(=O)N2CCN(c3cccc(C(F)(F)F)c3)CC2)c2ccccc2c1=O	TDP1 cell noCPT 16µM, TDP1 cell CPT 15µM (no result: HT1080-NT tox, HT1080 IDH1KD tx)
O=[N+]([O-])c1nn(-c2ccc(Cl)cc2)n(O)c1=NCc1cccnc1	KB-V1 cytotox inconclusive, TDP1 cell noCPT 10.3µM, TDP1 cell CPT 8.2µM
CC(=O)Nc1ccc(C(=O)OCC(=O)N(c2ccccc2)C2CCCCC2)cc1	TDP1 cell noCPT 23µM, TDP1 cell CPT inconclusive
O=C1C2C3C=CC(C4CC34)C2C(=O)N1CCc1ccccc1 (centres undefined)	KB-V1 cytotox 18.4µM
COc1ccc(NC(=S)N(CCc2c(C)[nH]c3ccccc23)Cc2ccco2)cc1	TDP1 cell noCPT inconclusive, TDP1 cell CPT inconclusive
COc1ccc(-c2csc(C(C)(O)c3ccccc3)n2)cc1OC (centres undefined)	KB-V1 cytotox 23.1µM, TDP1 cell noCPT inconclusive, KB-3-1 cytotox inconclusive, TDP1 cell CPT inconclusive
Cc1ccc(Cl)cc1NC(=O)Nc1nnc(N(C)Cc2ccccc2)s1	TDP1 cell noCPT 23.1µM, TDP1 cell CPT 20.6µM (no result: HT1080-NT tox, HT1080 IDH1KD tx)
CN(C(=O)c1cccc(NC(=O)Cc2ccc(NC(=O)C3CCCN(C(=O)c4ccccc4)C3)cc2)c1)C1CCC1 (centres undefined)	TDP1 cell noCPT inconclusive, TDP1 cell CPT inconclusive
CCOc1ccc(C(=O)CC(Sc2ccc(C)cc2)C(=O)O)cc1 (centres undefined)	TDP1 cell noCPT inconclusive, TDP1 cell CPT inconclusive, HT1080 IDH1KD tx inconclusive
CCC1CN(CCNC(=O)c2cccc3nccnc23)Cc2cc(OC)ccc2O1 (centres undefined)	TDP1 cell noCPT inconclusive (no result: KB-V1 cytotox, HT1080-NT tox, KB-3-1 cytotox, HT1080 IDH1KD tx)
CCCN1C(=O)c2[nH]nc(-c3ccccc3)c2C1c1cccc(O)c1 (centres undefined)	TDP1 cell noCPT 23µM, TDP1 cell CPT 18µM (no result: KB-V1 cytotox, HT1080-NT tox, KB-3-1 cytotox, HT1080 IDH1KD tx)
O=C(CCN1CCN(Cc2ccccc2)CC1)Nc1cccc(Cl)c1	KB-V1 cytotox 23µM, TDP1 cell noCPT inconclusive, TDP1 cell CPT inconclusive
CCOc1ccc(N2C(=O)C(CC(=O)Nc3ccccc3)N(Cc3ccccn3)C2=S)cc1 (centres undefined)	KB-V1 cytotox inconclusive, TDP1 cell noCPT inconclusive, TDP1 cell CPT inconclusive, HT1080 IDH1KD tx inconclusive
CC1(C(=O)NS(=O)(=O)c2cccs2)CCN1C(=O)C1CC1 (centres undefined)	none
